We go through 24 molecules from paper PMC12136788.

Changes are numbered by the printed parent chain. The full ranking holds about 24,000 sequences; the median of “enrichment r” is about 0.99, and the highest 2% start at about 3.7. The list comes from a sample in which the highest values are over-represented; it also holds similar and randomly drawn sequences.

The labels stand for the following.
T1: UNK ZnF1-3 (human, UniProt Q9C0B0 31-174)
T1 sequence: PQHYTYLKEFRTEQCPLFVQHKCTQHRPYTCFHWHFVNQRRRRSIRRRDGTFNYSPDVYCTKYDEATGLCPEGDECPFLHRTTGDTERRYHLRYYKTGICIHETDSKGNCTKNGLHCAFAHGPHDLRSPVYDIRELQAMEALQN

B1: chr3:35977374:35977375:+_ENSMUSG00000027710_ENSMUST00000011492|mus_hu|motif|central (ssRNA)
RNA: GGGAGUUCUACAGUCCGACGAUCCACAGGUAUCUUGGUGUUUUCAAAAUGGACUUCACAAGUGUUGGAGCCCCGAAUGCCGGAUUUAUCUUCGGGUUUCCCAUUAGUGACUCCACCAAAGUCUCUUUCUACUAUGAAUGCUGUCAACAGAGGAUUGAGCAUCA
B2: chr2:24917620:24917621:+_ENSMUSG00000006476_ENSMUST00000102931|mus_mus|motif|central (ssRNA)
RNA: GGGAGUUCUACAGUCCGACGAUCAGUAAUGCUGCUUCCCUUCAAAUUGUUUCAGGGGUGUAAAAAAAUUGCACUUAUUUCGGUGAACCCCAUGGAGGGGAUCCCCAAUGCUGCUGCCUCCAGGCGAGGCAUGACAGGUCAAUGCAACAGAGGAUUGAGCAUCA
B3: chr5:10264850:10264851:+_ENSG00000150753_ENST00000503026|hu_hu|FALSE|FALSE (ssRNA)
RNA: GGGAGUUCUACAGUCCGACGAUCUUCUCAAUGUCUUCAUUCUUCAGAUUCUCCAGGCUUACGAAUGUCAUCAAUCUUCAAAAUCAUUCUAACCAUUUGUGUUGCAAGAGAUAUCUGUUGCUUUUUGCCAAUCAAGGUUUCUAUCAACAGAGGAUUGAGCAUCA
B4: chr12:75046761:75046762:+_ENSMUSG00000021109_ENSMUST00000021530|mus_mus|FALSE|FALSE (ssRNA)
RNA: GGGAGUUCUACAGUCCGACGAUCAUAUAGAAAAUAUAAAUAGACUGCUGAGCCACCAGUGUCCAAAAAUAACCAACAGAAACAAAAACCCAACAAACAACAACAACUGAACAAAAACAUUAACAAUCAAAAGGAAUGAGAUUACAACAGAGGAUUGAGCAUCA
B5: chr4:34514055:34514056:+_ENSMUSG00000028291_ENSMUST00000084299|mus_mus|FALSE|FALSE (ssRNA)
RNA: GGGAGUUCUACAGUCCGACGAUCCUGGGGAGGAGGUGCAGCAAUAAACAUUUGUUAAAAAGACUGAUAGAAUAAAUAAAACUACCAAAAAAUAAUAAAGAAAAUCAUAUAAACCCAUUCUGAAACCCCAAGAAAAGUCCUGAACAACAGAGGAUUGAGCAUCA
B6: 85396044_85398007_762_3pUTR_ENSMUSG00000021549_ENSMUST00000109552|mouse|control|control (ssRNA)
RNA: GGGAGUUCUACAGUCCGACGAUCCACCAAUGUAGUAAUCACCACACAUAGCAAUAAUCCUAAAAUGAUUGACAACAUUUGUCUGACUAAGGAAUGAAAGUACAAAGGACCCCGGCCUCCGAUCACUCUCUCUUAUAAGAUAGCCAACAGAGGAUUGAGCAUCA
B7: chr6:13786029:13786030:-_ENSMUSG00000048216_ENSMUST00000115492|mus_mus|FALSE|FALSE (ssRNA)
RNA: GGGAGUUCUACAGUCCGACGAUCAAAAACUCUCCAAUAGCAGGCCACCAGGUAGGGACCCCACAAGGUUAGGAAGAGGAAAGUCAUUAUAUAAAACAUUCUGCUGAUUCUUUUCUCCAUUUUGAACUCAUCCAAGACCAAUAGCAACAGAGGAUUGAGCAUCA
B8: chr4:34514055:34514056:+_ENSMUSG00000028291_ENSMUST00000084299|mus_mus|motif|central (ssRNA)
RNA: B5 RNA with U82G, A83G
B9: chr2:166767530:166767531:+_ENSMUSG00000002718_ENSMUST00000002790|mus_mus|FALSE|FALSE (ssRNA)
RNA: GGGAGUUCUACAGUCCGACGAUCAAAUAUUUCUUGUAAUGCUAGUGCCCCAUACUUAAUGCAAUAUAAGUUAAUAAACACUAAGAAACUCUUGAUAAACUUGGUGGUCUUGGAGUUUUGCAGUCUCUGGAAUAGUAGAAUGAACAACAGAGGAUUGAGCAUCA
B10: chr9:115598534:115598535:+_ENSG00000148158_ENST00000374232|hu_mus|motif|central (ssRNA)
RNA: GGGAGUUCUACAGUCCGACGAUCCAGCUUAUAGCCUCCGGUGACGUGCUUGACUGACUCACCCACUCUGCUCAGCAAUGCGGUCCCUUGCUUCUUGUAGGCAUUCAGGUCCUUAGCAGUGAGGAACACAUUGAAGUGUUCAUUCAACAGAGGAUUGAGCAUCA
B11: chr8:41682716:41682717:-_ENSMUSG00000039431_ENSMUST00000048898|mus_hu|motif|central (ssRNA)
RNA: GGGAGUUCUACAGUCCGACGAUCCACAUCGCUGAGCUGCCAGUAAUGAUUAGGGAGGCCCAUCCGCGUGUAUUCUUCACGGAGAUCGAUCAGCACCCAGCCUUGCUCUCUUUCUUCUUUAUCCAGCAUGGGGUUGAAUGAAAACAACAGAGGAUUGAGCAUCA
B12: 34871406_34871526_3634_3pUTR_ENSMUSG00000037503_ENSMUST00000047534|mouse|control|control (ssRNA)
RNA: GGGAGUUCUACAGUCCGACGAUCAUGGUGGUGGGUUUGCUUCUCCAGAGUCAAGGAGCUUACAGUUUCCAAUACUCCACAACUCUAAACUGCAAGCAGCAGCAGCCGAGGAAGGAAGGCCCCUAGCCUCAGGGACGGCAGCAGCAACAGAGGAUUGAGCAUCA
B13: chr2:104430758:104430759:+_ENSMUSG00000027176_ENSMUST00000028599|mus_mus|motif|central (ssRNA)
RNA: GGGAGUUCUACAGUCCGACGAUCGGGACUACAACGUACGCACCAGCCGGCAAAGGGAAGCUAGAAAAGGAAAAUUAAACGGAAGGCAAACCCCACCAAAACCAGGAACACUACCCCUGUCCCUCAGAGCCAAAGCCGCCGCCACAACAGAGGAUUGAGCAUCA
B14: chr4:155540527:155540528:-_ENSMUSG00000041936_ENSMUST00000154494|mus_hu|FALSE|FALSE (ssRNA)
RNA: GGGAGUUCUACAGUCCGACGAUCGCCUGGACGGAAGGGAGGCCGGGCCAGCAGUCCCUCCGGCCAACACUCAGGCAAGAAAAUCAUAUCAAAAAGCAACAAGUUUACAAAAAUAGAAAAUAAUUACAGCGGGCGCGGGGCUCUCAACAGAGGAUUGAGCAUCA
B15: chr3:38349274:38349275:-_ENSMUSG00000044864_ENSMUST00000156038|mus_mus|FALSE|FALSE (ssRNA)
RNA: GGGAGUUCUACAGUCCGACGAUCAAAUGACCAAGUACAGCAAGCAGGCUGGCUACAGCACCCUGGUCAGCCUGGUCCUCGCCAGAAGCUGUUUUUGUUCUACUUUAAAUCAGUUAAUAAUAAAAACAAAACAAAAGGGAAAAACAACAGAGGAUUGAGCAUCA
B16: chr15:100311029:100311030:-_ENSMUSG00000044636_ENSMUST00000061457|mus_mus|FALSE|FALSE (ssRNA)
RNA: GGGAGUUCUACAGUCCGACGAUCGCCUGGUCUACAUAGCAAGUCCCAGGCCAGCCAGGGCUGUUUAGCAACACACUGCCUAAAAAAAAAAAAAGAAAAAAGAAAAGAAAAGAAAAGAAAAGAAAAGAAAAGAAAAGAAAAGAACAACAGAGGAUUGAGCAUCA
B17: chr12:86311719:86311720:-_ENSMUSG00000042350_ENSMUST00000043169|mus_hu|FALSE|FALSE (ssRNA)
RNA: GGGAGUUCUACAGUCCGACGAUCGACUGCCAAAGGACGCCCCAGGAUCCCGAGCCGGGGGUUGCAGCGCGACGAAGUUCCACCUCCGCUGUCCUGGGAAGGGGCGGCAGCACUCAGCAGAAGACGGGCUCCCCACUCUCCCACCAACAGAGGAUUGAGCAUCA
B18: 91351710_91351830_385_5pUTR_ENSMUSG00000055013_ENSMUST00000027521|mouse|control|control (ssRNA)
RNA: GGGAGUUCUACAGUCCGACGAUCAAGAAAAAGAAAAAGAAAAAGAAAAGAACGCUGAGGAUGAAGCAGUAGAGGGGCUCAGUUCAUAGCAGGGACCAGCGUCCCGGGUCAGCGGGCCGUCCGGGAAGACCGCGGCGCCAUGGACAACAGAGGAUUGAGCAUCA
B19: chr4:140556289:140556290:+_ENSMUSG00000036622_ENSMUST00000037055|mus_mus|mus_mus_mus_hu_False|8_78 (ssRNA)
RNA: GGGAGUUCUACAGUCCGACGAUCGAUGGAGCUCACCAGGCCCCCUUUUGCCGUGCAGAACCCUGUCCGGGUCACCACUGCCAGGACGUGCGGUCCCACAUAGGCCCGGGCCUGCAAGAUGAGGGUCCCACAGAAGAGUGUGUGCAACAGAGGAUUGAGCAUCA
B20: chr18:64617603:64617604:-_ENSMUSG00000024588_ENSMUST00000025484|mus_mus|FALSE|FALSE (ssRNA)
RNA: GGGAGUUCUACAGUCCGACGAUCGCGGGAGGCACACUGGAAGCCAGUUUGGCCUACAUAGGGCAAGCGAGAAAUAAGAUAAAAUAAGAUAAAACACAGGCAAGAGAGAAAUCACAGUUUGUGCCCAGACAAACGUGGCUUCUGCAACAGAGGAUUGAGCAUCA
B21: chr2:181041410:181041411:-_ENSMUSG00000027581_ENSMUST00000103045|mus_hu|FALSE|FALSE (ssRNA)
RNA: GGGAGUUCUACAGUCCGACGAUCAGCAUGAAGCUGGGGGCGGGGGUGGGGGAGGAGGAACAAAAGUUGCAUCUAGACAGAGGUGAACGAAACAAAACCAAAACCCGAACGUGUUCUGUCGCAGGAUGGGCGCCGCCCGUCCCGCAACAGAGGAUUGAGCAUCA
B22: chr7:23239867:23239868:+_ENSG00000136243_ENST00000258742|hu_hu|FALSE|FALSE (ssRNA)
RNA: GGGAGUUCUACAGUCCGACGAUCCCCAAAACCAGCAGGGCUUCCAGAAGAGGCAGCAGCAAAUCCAGAGUUUGUUUUAAAACUAAAGUUCUGAGCAUUAUCACUGCUGCUGUUAUUGACUGGAAAGCCUGGCGACAUAAAUGUCAACAGAGGAUUGAGCAUCA
B23: chr15:100311029:100311030:-_ENSMUSG00000044636_ENSMUST00000061457|mus_mus|motif|central (ssRNA)
RNA: B16 RNA with U80G, A81G
B24: chr9:108469239:108469240:-_ENSMUSG00000070283_ENSMUST00000074208|mus_hu|FALSE|FALSE (ssRNA)
RNA: GGGAGUUCUACAGUCCGACGAUCGGGAAGCUCAACGGGCGGACAGCGCAGCGAGGGUCGCGCUCGGUACAAGCUACGUAGCGCGAGAGCGGUGGCCAUGGCUGACCAACGCGCGGCGAAGUCGUCACCGGCGCCGUUAGUCCCCAACAGAGGAUUGAGCAUCA

The target of this assay is T1, UNK ZnF1-3. The assay can be described thus: nsRBNS (natural sequence RNA bind-n-seq); RBNS binding buffer (assumed for nsRBNS): 25 mM Tris pH 7.5, 150 mM KCl, 3 mM MgCl2, 0.01% Triton X-100, 500 ug/ml BSA, 20 U/ml SUPERase-In, 4 C; UNK is unkempt and MSI1 is Musashi-1; names of the RNAs are library labels; protein concentration not given here; high values mean tight binding.
The molecule B1 yielded a binding signal of 0.637 enrichment R.
In turn, B2 yielded a binding signal of 1.02 enrichment R.
As for B3, the binding signal is 0.579 enrichment R.
B4 had a binding signal of 3.57 enrichment R.
Consider B5, for which the binding signal worked out at 8.55 enrichment R.
Next, B6: 0.49 enrichment R.
The molecule B7 displayed a binding signal of 1.71 enrichment R.
B8 returned a binding signal of 15.2 enrichment R.
Next, B9: 1.05 enrichment R; B10: 0.691 enrichment R; B11: 1.07 enrichment R.
Next, B12: 1.48 enrichment R.
Next, B13: 2.17 enrichment R.
In turn, B14 came in with a binding signal of 4.13 enrichment R.
Next, B15: 0.882 enrichment R; B16: 4.34 enrichment R.
Next, B17: 1.33 enrichment R; B18: 4.11 enrichment R.
The molecule B19 registered a binding signal of 1.02 enrichment R.
Next, B20: 3.43 enrichment R.
Next, B21: 3.3 enrichment R.
Molecule B22 gave a binding signal of 0.668 enrichment R.
Next, B23: 4.43 enrichment R; B24: 0.446 enrichment R.
